Calls of active or inactive are those of the source. The calls were made as follows: active = hit-call score of the fitted dose curve at least 0.9, where 1 is the maximum; inconclusive = response in the unintended direction; inactive = score below 0.9.

The subject of the assay is Thyroperoxidase (TPO), gene 54314. Briefly: CCTE_Simmons_AUR_rTPO: CCTE's Amplex UltraRed Assay for Thyroperoxidase (TPO) Inhibition, Simmons Lab (AID 2283662).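 As to AC50: potency for loss of signal meaning inhibition of peroxidase activity.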 As for the experimental part: CCTE_Simmons_AUR_rTPO is a biochemical, single-readout assay that uses microsomes from rat thyroid gland in a tissue-based cell-free assay. Measurements were taken 0.5 hour after chemical dosing in a 384-well plate.CCTE_Simmons_AUR_rTPO is the assay component measured from the CCTE_Simmons_AUR_rTPO assay. It is designed to make measurements of thyroperoxidase (TPO) activity as detected with fluorescence intensity signals using the Amplex UltraRed technology as a form of enzyme activity reporter.Data from the assay component CCTE_Simmons_AUR_rTPO was analyzed at the endpoint, CCTE_Simmons_AUR_rTPO, in the positive analysis fitting direction relative to DMSO as the negative control and baseline of activity. Using a type of enzyme reporter, the Amplex UltraRed assay, loss-of-signal activity can be used to understand decreased peroxidase activity in the presence of excess […]. To generalize the intended target to other relatable targets, this assay endpoint is annotated to the oxidoreductase intended target family, where the subfamily is peroxidase.
As described previously (Paul et al., 2014), the AUR substrate was repurposed to detect peroxidase (ie, TPO) activity in the presence of excess H2O2 for the AUR-TPO assay. The reaction profile for the 384-well format AUR-TPO assay is scaled to an 80 ul assay volume containing 25 uM AUR, 300 uM H2O2, and 5 ug microsomal protein in 200 mM phosphate buffer. The assay concentration of thyroid microsomal protein was approximately […]. First, rat microsomes containing TPO and diluent 200mM potassium phosphate buffer were added to opaque, black 384-well plates (Greiner, BioExpress; Kaysville, Utah) using an automated liquid handler (BioTek MicroFlo; Winooski, Vermont) with a plastic 5 ul tubing cassette. Similarly, AUR was added next by automated liquid handling. Test compounds were administered using a HDRT as described earlier to achieve a 0.5% final DMSO concentration. Finally, H2O2 (300 uM, final concentration) was then added by the BioTek MicroFlo to initiate the reaction. Microplates were incubated at 37C in the dark for 30min. Plates were then shaken on a fluorescence plate reader (FLUOStar Optima, BMG LabTech; GmbH, Germany), and endpoint fluorescence (top read) was measured using 10 flashes per well at 544/590nm excitation/emission. Three biological replicates of technical singles were run for every chemical concentration tested. A titrated range of MMI served as a positive control for TPO inhibition on each plate of the AUR-TPO screening campaign. Test chemicals were administered as a titrated series of 8 concentrations from 5 nM up to 87.5 uM [final] for 30 minutes prior to single endpoint detection. Dimethylsulfoxide [DMSO] was used as the vehicle control. Methimazole [MMI] was used as the positive control and was administered as a titrated series of 8 concentrations from 1 nM up to 271 uM [final].
With `CN[C@H]1CC[C@@H](c2ccc(Cl)c(Cl)c2)c2ccc(S(N)(=O)=O)cc21`, the outcome was inactive. On the same count and under the same terms, next, `CC(=O)OC/C=C(\C)CCC=C(C)C`: “inactive”.

Take `CCOc1ccc2c(c1)C(C)=CC(C)(C)N2`: the AC50 is 1.48 µM (active). With `Cc1cccc(C)c1O`, the half-maximal activity concentration (AC50) was 23.4 µM (active). In the case of `C[C@]12C=CC(=O)C=C1CC[C@@H]1[C@@H]2C(=O)C[C@@]2(C)[C@H]1CC[C@]2(O)C(=O)CO`, the molecule was classed as inactive. Take `COc1cc(S(=O)(=O)O)c(C)cc1N=Nc1c(O)ccc2cc(S(=O)(=O)O)ccc12`: the AC50 is 23.3 µM (active). On the same count and under the same terms, then `COc1ccc(C)cc1N`, with 1.23 µM (active). For the molecule `Oc1ccc2ccccc2c1N=Nc1ccccc1`, the outcome was inactive. As to `Nc1ccc(S(=O)(=O)c2ccc(N)cc2)cc1`, the AC50 was 6.89 µM (active).

`CC=Cc1ccc(O)c(OC)c1`: the AC50 was 6.14 µM (active).

Take `CCNc1cccc(C)c1`: the AC50 is 12.1 µM (active).

In the case of `Nc1nc(N)c2nc(CNc3ccc(C(=O)N[C@@H](CCC(=O)O)C(=O)O)cc3)cnc2n1`, the AC50 was 11.7 µM (active). Still for that read-out and setting: next, `C=CCc1ccc(O)c(OC)c1`: 6.16 µM (active). With `Cc1ccc(C)c(O)c1C`, the AC50 was 10.5 µM (active). `CNC(=O)[C@H]1O[C@@H](n2cnc3c(NCc4cc(Cl)ccc4OCc4cc(C)no4)ncnc32)[C@H](O)[C@@H]1N`: the result was inactive. As to `Cc1cc(=O)[nH]c(=S)[nH]1`, the AC50 is 0.593 µM (active). Regarding `Cc1c(C(=O)O)c(O)cc2c1C(=O)c1c(O)c([C@@H]3O[C@H](CO)[C@@H](O)[C@H](O)[C@H]3O)c(O)c(O)c1C2=O`, the AC50 is 2.65 µM (active). Still for that read-out and setting: then `Nc1ccccc1N`, with 4.15 µM (active); and `Cc1ccc(N(C)C)cc1`, with 11.3 µM (active); and `CC(C)(C)c1cc(O)c(C(C)(C)C)cc1O`, with 3.58 µM (active). Same read-out and setting: next, `CCCCC(CC)COC(=O)CC(C(=O)OCC(CC)CCCC)S(=O)(=O)O` (stereo unspecified): 43.8 µM (active). Turning to `O=c1c(O)c(-c2ccc(O)c(O)c2)oc2cc(O)cc(O)c12`, the AC50 is 0.182 µM (active). Same read-out and setting: then `CCCc1cc(=O)[nH]c(=S)[nH]1`, with 0.285 µM (active). As to `Cc1oc(-c2ccccc2)nc1CCOc1cccc2c1ccn2CCC(=O)O`, the AC50 was 28.8 µM (active). The same measure, in the same setting: next, `CC1=C(/C=C/C(C)=C/C=C/C(C)=C/CO)C(C)(C)CCC1`: 28.6 µM (active); `Cc1cc(NC(=O)C(=O)O)cc(C)c1Oc1ccc(O)c2c1CCC2`: 5.07 µM (active).

Source of the values: PubChem BioAssay (EPA / NIEHS).
